# D2 ag-1: agonists of human D2 dopamine receptor. P14416. 0.53% of 340,000 active. AID 485358. HEK293 T-REx D2 cells, calcium flux agonist mode. activation, % at 2 µM;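 active = activation over 3 SD above normal in the single-dose calcium agonist read, cut at about 30% in these data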; also: 0% is about no effect
#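 Calcium-flux readout, 1 cycle/sec over 180 s following compound pin transfer, in inducible HEK293 Trex D2 cells (force-coupled); dopamine controls included. Positive calcium responses during this window marked compounds as potential agonists.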
# D2 PAM-1: human D2 receptor positive allosteric modulation; P14416; DiscoveRx D2 beta-arrestin cells, luminescence, 90 min; 100% = 57 uM dopamine signal; potentiation, % (test concentration not listed); 0.23% of 360,000 active; in the data active = potentiation above about 50%; inconclusive = mostly about 30% to 49%
#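 D2 cells co-treated with compound plus 50 nM dopamine (EC20) for 90 min at 37 deg C to detect potentiation. Beta-arrestin recruitment was read as enzyme-fragment luminescence after 1 h at ambient temperature. Full response was set by 57 uM dopamine.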
# D2 PAM-2: positively modulates the human D2 dopamine receptor allosterically; P14416; HEK293 T-REx D2, calcium flux, EC20 dopamine potentiation; potentiation, % at 10 µM; 0.34% of 340,000 active;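 active = potentiation over 3 SD above the plate norm, cut at about 30% in these data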; also: 0% is about no effect
#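 Calcium flux readout, no-wash dye, 1 read/s. Inducible HEK293 Trex D2 line, overnight 30 C. Compound alone 180 s (agonist flags), then EC20 dopamine, another 180 s to score potentiation.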
# D2 antag: antagonizes the human D2 dopamine receptor; HEK293 TREx D2 cells, calcium flux, dopamine EC80; inhibition, % at 10 µM; 2% of 340,000 active; AID 485344; in the data active = inhibition above about 30%; inactive = below that, where a call was filed; also: 0% is about no effect
#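 Dopamine at EC80 is the agonist stimulus; test compounds precede it by 180 s. Calcium flux read kinetically in a force-coupled, inducible HEK293 T-REx D2 cell line.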
# D2 ag-2: activates the human D2 dopamine receptor | activation, % (no concentration beside the values) | P14416 | 0.084% of 360,000 active | DiscoveRx PathHunter D2 beta-arrestin, luminescence, 90 min; 100% = 57 uM dopamine signal; in the data active = activation above about 40%; inconclusive = between about 15% and that limit
#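 DiscoveRx PathHunter D2 beta-arrestin cells (2,100/well) attached overnight, then compound-stimulated 90 min at 37 C in HBSS/10 mM HEPES/0.1% Tween-20 buffer; beta-galactosidase complementation read by luminescence after 1 h at ambient temperature. Dopamine 57 uM final (EC100) as control.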
# D3 arrestin ag: confirmation of human D3 dopamine receptor agonists, beta-arrestin; AID 720506; shares compounds with D2 ag-1; Potency, µM (series often up to 76.9 µM), for the others: top-dose activation, hits mostly activators; 4% of 2,300 active; DiscoveRx D3 beta-arrestin cells, luminescence, 90 min;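 also: potency is read from the fitted curve at half-maximal effect; 100% = dopamine control response; nearly all actives have a fitted effect of over 70% in size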
# Target sequence (P35462 whole entry, looked up): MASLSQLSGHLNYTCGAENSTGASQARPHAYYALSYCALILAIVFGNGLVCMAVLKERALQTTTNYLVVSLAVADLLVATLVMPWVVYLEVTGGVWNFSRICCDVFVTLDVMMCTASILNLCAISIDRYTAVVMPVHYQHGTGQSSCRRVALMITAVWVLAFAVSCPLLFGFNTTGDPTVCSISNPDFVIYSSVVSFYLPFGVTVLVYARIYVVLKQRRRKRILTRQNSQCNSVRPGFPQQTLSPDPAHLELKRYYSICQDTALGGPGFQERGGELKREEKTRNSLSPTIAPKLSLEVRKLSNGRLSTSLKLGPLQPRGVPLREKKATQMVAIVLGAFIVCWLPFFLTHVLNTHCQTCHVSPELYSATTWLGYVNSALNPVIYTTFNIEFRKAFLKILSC
# D2 ag-3: counter-screen for D3 agonists: human D2 dopamine receptor agonism; 5.9% of 2,300 active; shares compounds with D2 ag-1; Potency, µM (highest dose often 76.9 µM), without a hit: top-dose activation, usual class: activators; DiscoveRx PathHunter D2 beta-arrestin, luminescence, 90 min; response scale: percent relative to full dopamine signal; also: potency is read from the fitted curve at half-maximal effect; % of control where 0% means no effect; nearly all actives have a fitted effect of over 70% in size
# Numbers without * were called inactive; ? = inconclusive; . = no result shown. The list is not random: actives were taken first. Their share in the collection is about 2.4%. Unless noted, calls follow the shape of the dose curve; as a rule, active = well fitted activation curve with a large enough effect; inconclusive = small, poorly fitted or top-dose-only effect; inactive = flat fitted curve, though single readings scatter.
SMILES,D2 ag-1,D2 PAM-1,D2 PAM-2,D2 antag,D2 ag-2,D3 arrestin ag,D2 ag-3
Cc1coc(C)c1C(=O)Nc1ccc2ccccc2c1,0,-10,2,4,-2,-7%,-2%
O=C(c1cccs1)N1CCN(CCCc2ccccc2)CC1,36*,-10,-13,59*,2,15%,9%
COc1ccc(Nc2nc(N)nc(CN3CCN(c4ccccn4)CC3)n2)cc1,76*,4,-29,73*,?,3%,?
CCOC(=O)c1c(C)[nH]c(C)c1S(=O)(=O)NCC(=O)Nc1ccc(C)c(N(C)C)c1,0,.,-2,.,.,.,.
CCOc1ccc(CCNC(=O)CSCc2nc(-c3cccc(C)c3)oc2C)cc1OCC,-1,.,6,.,.,.,.
CN(C)CCNc1oc(-c2ccccc2Cl)nc1S(=O)(=O)c1ccccc1,0,-4,-4,6,-4,.,.
Cn1c(=O)cc(SCC(=O)N2CCN(Cc3ccc4c(c3)OCO4)CC2)c2ccccc21,38*,3,-10,41*,6,1%,11%
CN1CCc2c(sc3c2C(=O)NC(c2ccc(C(C)(C)C)cc2)N3)C1 (stereo not given),5,.,5,.,.,.,.
O=C(CN1C(=O)COc2ccc(Cl)cc21)Nc1ccc(F)cc1,1,.,-12,.,.,.,.
CCOC(=O)C1=C(CS(=O)(=O)c2ccc(C)cc2)NC(=O)NC1c1ccc(C(C)C)cc1 (stereo not given),0,.,15,.,.,.,.
OC(COc1c(F)cc(Br)cc1F)CN1CCN(c2ccc(F)cc2)CC1 (stereo not given),59*,-14,-30,71*,1,?,?
COc1ccc(NC(=O)N2CCCC(c3ccccc3)C2)cc1 (stereo not given),.,-2,.,.,9,18%,21%
CC1(C)NC(=O)N(CC(=O)N2CCN(S(=O)(=O)c3cc(Cl)ccc3Cl)CC2)C1=O,.,2,7,.,-2,-9%,-3%
CN(C)CCNC(=O)c1ccc(CS(=O)(=O)c2c(Cl)cccc2Cl)o1,1,-4,0,1,-7,.,.
O=c1c(CN2CCN(c3ccccn3)CC2)coc2ccccc12,88*,19,-17,79*,?,11%,?
Cc1ccc(C)c(OCC(O)CN2CCc3ccccc3C2)c1C (stereo not given),0,-22,-20,-12,-1,.,.
Cn1c(=O)c2c(nc(NCc3ccccc3)n2Cc2ccc(Cl)c(Cl)c2)n(C)c1=O,1,.,-1,.,.,.,.
CN1/C(=C\C(=O)c2cncc(Br)c2)C(C)(C)c2ccccc21,-1,-25,-6,-9,-2,.,.
Cc1ccc(C(=O)CCC(=O)OCC(=O)NNC(=O)c2ccc([N+](=O)[O-])cc2)cc1,.,28,.,.,1,0%,5%
O=c1c2cc(NC(=S)NCCN3CCCCCC3)ccc2nc2n1CCCCC2,0,-16,-17,9,-2,.,.
COC(=O)c1ccc(-n2nnc(-c3nc(-c4ccc5c(c4)OCO5)no3)c2C)cc1,0,.,-7,.,.,.,.
COc1cc2c(cc1OC)n(CC(=O)c1cc(C)ccc1C)c(=O)n1nc(CCn3nc(C)cc3C)nc21,0,.,-11,.,.,.,.
O=C(NC1CCCCCC1)c1ccc2c(c1)sc1nc(-c3ccc(F)cc3)cn12,0,.,13,.,.,.,.
Cc1nn(-c2ccccc2)c(C)c1/C=N/N1CCN(c2ccccn2)CC1,19,-2,2,16,9,?,17%
COc1ccccc1N1CCN(c2ncnc3c2cnn3-c2cc(Cl)ccc2C)CC1,0,.,11,.,.,.,.
CC(C)CS(=O)(=O)c1oc(-c2ccc(F)cc2)nc1S(=O)(=O)c1ccccc1,5,.,8,.,.,.,.
CCn1nc(C)c2c(-c3ccccc3)cc(=O)n(C(C)C(=O)NCc3ccccc3OC)c21 (stereo not given),1,.,.,.,.,.,.
